Shown are actives, neighbours in structure and some others; about 6.1% of the full set was active somewhere.
D3 ag: agonists of human D3 dopamine receptor; D3R DiscoveRx beta-arrestin cells, luminescence, 90 min; max activation, %; actives 0.58% (n = 410,000); in the data active = max activation above about 30%; also: 0% is about no effect
Target sequence (P35462 whole entry, looked up): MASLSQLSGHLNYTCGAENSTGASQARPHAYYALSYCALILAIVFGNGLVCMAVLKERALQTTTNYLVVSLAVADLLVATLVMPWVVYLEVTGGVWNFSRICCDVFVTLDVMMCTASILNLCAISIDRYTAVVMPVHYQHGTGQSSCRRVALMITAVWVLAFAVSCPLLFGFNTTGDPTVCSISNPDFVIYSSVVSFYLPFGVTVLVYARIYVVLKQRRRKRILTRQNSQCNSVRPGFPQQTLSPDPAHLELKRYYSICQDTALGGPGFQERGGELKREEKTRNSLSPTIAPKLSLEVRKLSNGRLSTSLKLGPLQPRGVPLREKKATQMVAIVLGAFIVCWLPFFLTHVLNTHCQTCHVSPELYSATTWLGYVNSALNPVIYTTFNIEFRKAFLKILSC
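Cells at 1500/well, incubated overnight, then treated with pinned compounds (dopamine as control) for 90 min at 37 degrees C. DiscoveRx reagent added for 30 - 60 minutes at room temperature; luminescence read.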
DRD3 antagonist: D3 dopamine receptor (human) antagonism; actives 2.5% (n = 360,000); D3R cells, DiscoveRx beta-arrestin luminescence, antagonist mode; stronger effect = lower value; max response, negative = inhibition, %; P35462; in the data active = max response below about -50%; inconclusive = no clear call, values can overlap the other calls; also: % is scaled to controls: 0 for no effect and ±100 for the full control effect
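Cells expressing the human receptor were seeded at 1500 cells/well, incubated overnight at 37 degrees C in 5% CO2, then exposed to library compounds with dopamine controls for 90 minutes at 37 degrees C before luminescent detection.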
D1 PAM: potentiators of human D1 dopamine receptor. P21728. AID 504651. HEK293 TREx D1 cells, calcium flux, dopamine EC20 potentiation. potentiation, % at 10 µM. actives 0.036% (n = 360,000); in the data active = potentiation above about 30%; also: 0% is about no effect
D1 antag: antagonists of human D1 dopamine receptor | activity change, negative = inhibition, % at 10 µM | P21728 | actives 3.2% (n = 360,000) | HEK293 TREx D1 cells, calcium flux, dopamine EC80; stronger effect = lower value; in the data active = activity change below about -30%; also: % is scaled to controls: 0 for no effect and ±100 for the full control effect
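Allosteric or orthosteric antagonism assessed as attenuation of the calcium response to EC80 dopamine, added 180 s after compound, in induced HEK293 Trex D1 cells loaded with no-wash calcium dye.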
ERG Ets-DNA blk: blocks human ERG Ets domain binding to DNA; P11308; fluorescence polarization, His-ERG Ets domain / labelled DNA; Potency, µM (titrated, usually from 76.9 µM), without a hit: at the top dose FP activity, negative = inhibition, hits mostly inhibitors; actives 0.028% (n = 370,000); AID 624246; active = well fitted inhibition curve with a large enough effect in the polarisation, with a control signal flat; inconclusive = small, poorly fitted or top-dose-only effect, or effect the other way, or a change in a side signal; inactive = no such curve, though single readings can be large or run the other way; the % refers to the polarisation;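 also: polarization taken with two DNA probes labelled with fluorescein and Texas red; potency is read from the fitted curve at half-maximal effect; % of control where 0% means no effect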
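His-tagged ERG Ets domain (1 uM in the protein solution; 300mM KCl, 50mM Tris-HCl, 1mM EDTA, 1mM DTT, pH 7.5) received compound, then a probe mix of 5 nM fluorescein-DNA and 100nM Texas-615-DNA. Fluorescence polarization was read for both dyes.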
D1 agonist: human D1 receptor agonism | actives 1% (n = 360,000) | P21728 | HEK293 T-REx D1 cells, calcium flux, agonist mode | AID 504660 | activation, % at 2 µM; in the data active = activation above about 30%; also: 0% is about no effect
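Tetracycline-induced HEK293 TREx D1 cells, force-coupled to calcium signalling, were dye-loaded with a no-wash calcium kit. Compound was pin-added after a 10 s baseline. Fluorescence was read kinetically at 1 cycle/s for 180 s, with calcium rises flagged as agonism.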
* marks the source's active call; other numbers are inactive results; ? = inconclusive; / = no result shown.

SMILES	D3 ag	DRD3 antagonist	D1 PAM	D1 antag	ERG Ets-DNA blk	D1 agonist
O=C(COC(=O)C1CCC(=O)N1)Nc1cc(Cl)ccc1Cl (stereo not given)	2.4	17.2	1.5	-80.1*	-3.5%	2.8
c1ccc(Cc2nnc3n2N=C(c2ccccc2)CS3)cc1	-10.9	0.0	-13.3	-2.3	-6.9%	7.4
COc1ccc(S(=O)(=O)N2CCOCC2)cc1NC(=O)C1COc2ccccc2O1 (stereo not given)	3.4	-5.8	4.5	0.2	-7.2%	8.8
COCCCNc1nc2c(S(=O)(=O)c3ccccc3)nnn2c2ccc(Cl)cc12	2.2	/	-3.8	-16.0	0.9%	0.9
CCNC(=O)NC(=O)CSc1nc2ccccc2n1CCOC	6.4	14.9	2.1	9.6	7.8%	1.5
Cc1ccc(CN2CCC(NC(=O)c3ccccc3)CC2)cc1	-19.4	-95.6*	-15.3	-9.5	-1.4%	5.4
COC(=O)NC(=S)Nc1ccc(Oc2ccc(Cl)cc2Cl)c(Cl)c1	-16.4	-64.8*	-1.9	10.0	3.0%	-1.9
O=C(CCN1CCOCC1)Nc1cc(C(=O)Nc2ccccc2F)ccc1N1CC2CC(C1)c1cccc(=O)n1C2 (stereo not given)	5.0	2.1	4.8	-7.2	5.5%	1.7
CCOC(=O)Cn1nc(Cc2ccccc2)c2ccccc2c1=O	-6.6	-17.4	3.6	4.8	5.3%	0.1
CC[C@@]1(C(=O)OC)N[C@H](CN(C)C(=O)c2ccccc2)[C@@H]2C(=O)N(Cc3ccccc3)C(=O)[C@@H]21	4.0	0.0	/	/	-10.5%	/
Cc1ccc(S(=O)(=O)Nc2cc(C)on2)cc1	-2.7	1.7	0.5	1.5	1.5%	1.6
Cc1cc(=O)n2nc(N3CCCC(C(=O)NCCCN4CCc5ccccc5C4)C3)sc2n1 (stereo not given)	-16.6	-86.3*	-3.1	-32.1*	0.3%	5.1
C=C1C(=O)O[C@@H]2C[C@@H](C)[C@@H]3C=CC(=O)[C@@]3(C)[C@@H](OC(C)=O)[C@H]12	-59.5	-84.1*	-2.5	-8.8	4.9%	2.3
COc1ccc(/C=N/NC(=O)c2cccnc2)cc1	1.5	-13.8	-0.2	8.0	-2.5%	3.9
CCc1ccc(CN2CCC(Oc3cc(C(=O)NC4CC4)ccc3OC)CC2)cc1	-3.1	-16.1	/	/	/	/
COc1ccc(Cc2noc(-c3ccc([N+](=O)[O-])cc3)n2)cc1OC	-2.4	34.0	-7.1	-3.4	-21.1%	13.1
Clc1ccc(Nc2c(-c3ccccc3Cl)nc3ccc(Cl)cn23)cc1	1.5	/	-2.0	-40.7*	3.7%	-0.1
C/C=C/C(=O)OCC(=O)Nc1ccc(SC(F)F)cc1	3.9	0.8	-6.9	-33.4*	1.0%	5.7
CCc1ccc(S(=O)(=O)c2c[nH]c3cc(OC)c(OC)cc3c2=O)cc1	7.8	/	-3.8	-42.9*	-0.7%	-0.6
CC(=O)C1CCN(Cc2ccccc2)CC1	-5.3	13.3	-4.7	5.6	?	4.5
CCN(CC)c1ccc(C=C(c2nnnn2-c2ccc(C)cc2)c2nnnn2-c2ccc(C)cc2)cc1	1.2	-14.5	1.7	5.3	6.8%	32.2*
Cc1ccccc1C(=O)N1CCCC(N2CCN(Cc3ccc4c(c3)OCO4)CC2)C1 (stereo not given)	-12.9	-28.7	-8.7	-51.5*	6.1%	2.1
COc1ccc(NC(=O)C2CCCN(S(=O)(=O)c3ccc(Cl)cc3)C2)cc1 (stereo not given)	1.4	/	2.4	12.2	-1.5%	-1.5
CCC(C)(C)n1nnnc1C(c1ccc(C)cc1)N1CCN(Cc2ccc3c(c2)OCO3)CC1 (stereo not given)	1.9	-69.7*	-3.8	18.9	5.5%	0.0
CCCCn1nnnc1SCC(=O)NC1CCCCC1	2.2	7.3	-7.0	20.6	-1.6%	3.1
SMILES	D3 ag	DRD3 antagonist	D1 PAM	D1 antag	ERG Ets-DNA blk	D1 agonist
COc1ccccc1Cn1c(C)c(C(=O)NCc2cccc(C)c2)sc1=O	-3.9	-57.5*	/	/	/	/
COc1ccc(CCN2C(=O)CSC2c2ccc(OC)c(OC)c2)cc1OC (stereo not given)	-4.6	19.1	-3.9	-18.7	-6.4%	-0.4
CCCCc1n[nH]c2c1/C(=N/O)CC(C)(C)C2	0.5	10.3	-8.2	-7.9	-5.7%	1.4
Cc1cccc(/C=N\Nc2cn[nH]c(=O)c2Cl)c1	-2.7	-81.8*	-7.3	-23.2	-6.4%	0.5
Cc1ccc2nc3n(c(=O)c2c1)-c1cc(Cl)ccc1C(=O)NC3Cc1ccccc1 (stereo not given)	/	/	0.2	-37.5*	/	1.6
CCCCNC(=O)C1(C)CCCCN1C(=O)c1ccc(F)cc1Cl (stereo not given)	8.0	11.6	/	/	/	/
Cc1ccc(S(=O)(=O)N(C)c2cc(S(=O)(=O)N3CCOCC3)c(C)cc2C)cc1	1.9	8.0	6.8	-2.9	-1.2%	3.7
CCOC(=O)c1c(NC(=O)c2ccc(C)cc2)sc2c1CC(C)(C)OC2	-7.5	32.5	-2.4	-0.1	-2.1%	2.6
CC(C)(C)n1nnnc1C(c1cccs1)N1CCN(C/C=C/c2ccccc2)CC1 (stereo not given)	-11.8	-121.7*	/	/	/	/
CCCn1nc(C(=O)NNC(=O)c2ccc(C)c(C)c2)c2ccccc2c1=O	3.9	3.4	/	/	1.1%	/
COC(=O)N/N=C/c1cccnc1	1.7	3.6	1.7	18.4	-6.3%	1.7
COc1ccc(N/C(=N\c2nc(C)cc(C)n2)NC(=O)C(C)C)cc1OC	-0.6	-65.2*	5.2	1.9	7.6%	-1.6
Cc1ccc(-n2nnnc2-c2ccccc2)cc1	-4.7	-1.0	-2.8	-5.1	4.3%	6.3
CCC(C)(C)NC(=O)CN(Cc1ccc(F)cc1)C(=O)CCC(=O)Nc1ccccn1	-33.8	-14.5	3.9	3.0	-3.4%	1.6
Nn1c(Cc2ccccc2F)nnc1SCCOc1ccc(Cl)cc1	0.5	16.1	-5.9	-39.3*	-2.1%	-0.1
COc1ccc(/C=C/C(=O)c2ccc(Cl)s2)cc1O	-7.8	-72.1*	-5.3	-9.4	1.5%	0.1
COc1ccccc1OCCCCN1CCN(C(c2ccccc2)c2ccccc2)CC1	-34.3	-83.9*	-11.8	8.8	4.7%	8.5
CNCC[C@@H](Oc1ccc(C(F)(F)F)cc1)c1ccccc1	/	/	/	/	-4.2%	45.6*
Cc1ccc(C2/C(=C(\O)c3c(C)nc4ccccn34)C(=O)C(=O)N2CCN(C)C)o1 (stereo not given)	43.0*	11.0	3.1	-1.2	0.4%	0.7
O=C1C=CC(=O)N1CCCCCCCCCCN1C(=O)C=CC1=O	-18.9	-99.8*	/	/	6.0%	/
COc1ccc(N2CCN(C(=O)COC(=O)c3cc(S(=O)(=O)N(C)C)ccc3N3CCCC3)CC2)cc1	-5.0	-9.6	-5.9	-48.3*	-5.9%	3.4

Screening results (PubChem)
